Compounds with a hit are over-represented: about 2.6% of the library has one in this group of screens.
PAFAH2 inh: PAFAH2 enzyme inhibitors, primary screen, biochemical, fluorescence polarization, human | Platelet-activating factor acetylhydrolase 2, cytoplasmic (Homo sapiens), Q99487 | recombinant PAFAH2, FP-rhodamine activity probe | inhibition, % at 3.39 µM | 340,000 tested, 0.99% active | AID 492956, 2010;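 active means inhibition above the mean over all tested compounds plus 3 SD, cut at about 30% in these data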;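 further: inhibitors block probe labeling of enzyme so polarization drops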
pPAFAH FP inh: pPAFAH enzyme inhibitors, primary screen, biochemical, fluorescence polarization, human; AID 463082, 2010; recombinant pPAFAH, FP-rhodamine probe fluorescence polarization; 330,000 tested, 1.5% active; inhibition, % at 3.39 µM;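 active means inhibition above the mean inhibition across the screen plus 3 SD, cut at about 25% in these data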;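 further: inhibitors block binding of the rhodamine activity-based probe so polarization drops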
PKA-R1A activ: activators of PKA-R1A holoenzyme, primary screen, biochemical, fluorescence polarization, Cy5-IP20, bovine R1A, mouse PKAc; PKA-R1A dissociation; scaled: DMSO 0%, 113 µM cGMP 100%; 340,000 tested, 0.083% active; activation, % at 11.4 µM; AID 504707, 2011;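 active means percent activation above the mean of all tested compounds plus 3 SD, cut at about 19% in these data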;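 further: higher means more PKAc released from R1A so a rise in polarization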
PKA-R2B act: activators of PKA-R2B holoenzyme, primary screen, biochemical, fluorescence polarization, Cy5-IP20, human | PKA-R2B holoenzyme dissociation; R2B truncated from residue 108, S112A mutant; 0% DMSO only, 100% 113 µM cGMP | activation, % at 11.4 µM | 340,000 tested, 0.079% active | AID 504700, 2011;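 active means activation above a cutoff set at the mean over all compounds plus 3 SD, cut at about 18% in these data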;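 further: higher means more holoenzyme dissociation and a rise in polarization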
PAFAH1B2 inh: PAFAH1B2 enzyme inhibitors, primary screen, biochemical, fluorescence polarization, human; recombinant PAFAH1B2, FP-rhodamine activity probe; inhibition, % at 3.39 µM; 340,000 tested, 1.2% active; AID 492953, 2010;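 active means inhibition above the mean of all tested compounds plus 3 SD, cut at about 24% in these data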
Target sequence (P68402 whole entry, looked up): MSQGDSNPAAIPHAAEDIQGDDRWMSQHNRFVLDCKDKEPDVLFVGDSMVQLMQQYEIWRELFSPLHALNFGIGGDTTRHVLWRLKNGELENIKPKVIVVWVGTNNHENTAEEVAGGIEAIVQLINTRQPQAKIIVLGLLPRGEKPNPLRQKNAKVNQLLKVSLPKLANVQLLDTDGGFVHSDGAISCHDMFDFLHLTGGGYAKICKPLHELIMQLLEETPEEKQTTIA
PAFAH1B3 FP inh: PAFAH1B3 enzyme inhibitors, primary screen, biochemical, fluorescence polarization, human; inhibition, % at 3.39 µM; AID 492972, 2010; recombinant PAFAH1B3, FP-rhodamine probe; 340,000 tested, 0.28% active; Platelet-activating factor acetylhydrolase IB subunit alpha1 (Homo sapiens), Q15102;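 active means inhibition above the screen-wide average of all tested compounds plus 3 SD, cut at about 25% in these data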
Target sequence (Q15102 whole entry, looked up): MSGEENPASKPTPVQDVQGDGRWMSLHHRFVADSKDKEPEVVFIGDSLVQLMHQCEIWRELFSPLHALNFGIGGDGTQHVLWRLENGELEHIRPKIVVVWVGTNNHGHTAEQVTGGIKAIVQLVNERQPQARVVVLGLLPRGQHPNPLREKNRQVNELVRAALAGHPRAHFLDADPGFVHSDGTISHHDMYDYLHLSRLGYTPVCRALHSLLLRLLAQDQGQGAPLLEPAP
Large screens that a line does not name were inactive.

Cc1cccc(NCc2cccc3ccccc23)n1	none
O=C(NCCO)C(=O)c1c(-c2ccc(Cl)cc2)cc2ccccn12	none
S=c1[nH]nc(Cc2ccccc2)n1-c1cccc2ccccc12	PAFAH1B2 inh 28.0
Oc1ccc(O)c(/C(=N/Nc2ccccc2)c2ccccc2)c1	pPAFAH FP inh 44 (no result: PAFAH2 inh, PKA-R1A activ, PKA-R2B act, PAFAH1B2 inh, PAFAH1B3 FP inh)
Cc1ccc(NC(=O)CSc2nc3ccccc3c(=O)n2CCCC(=O)NCC2CCCO2)cc1 (stereo not drawn)	none
CC(=O)C[C@H](O)CC(=O)[C@H]1OC(=O)CCCCCCCc2ccccc21	none
CC1CCN(C(=O)COC(=O)Cc2ccc(Br)cc2)CC1	pPAFAH FP inh 29
Cc1ccc(SCCc2ccc(C)nc2)cc1	PAFAH1B2 inh 28
CCCCN1C(=O)C(=O)N(CC(=O)Nc2sc(CC)cc2C(=O)OCC)C1=O	pPAFAH FP inh 33.3
C[C@H](NC(=O)OCc1ccccc1)c1nnc([C@H](Cc2ccccc2)NC(=O)OC(C)(C)C)o1	pPAFAH FP inh 26
O=C(CCc1nnc(Cc2c[nH]c3ccccc23)o1)NCCC1CCCCO1 (stereo not drawn)	none (no result: PAFAH2 inh, pPAFAH FP inh, PAFAH1B2 inh, PAFAH1B3 FP inh)
COc1ccc2nc(SCCC(=O)O)cc(C)c2c1	none
Oc1c(Cl)cc(Cl)cc1C=Nc1cc(C(F)(F)F)ccc1N1CCc2ccccc2C1	pPAFAH FP inh 27.8
COc1ccc(-c2cc(C(F)F)n3ncc(C(=O)n4ccnc4C)c3n2)cc1	PAFAH2 inh 30
COc1ccc(CC(=O)c2c(O)cc(O)cc2O)cc1OC	pPAFAH FP inh 25
CCc1ccc(Nc2n[n+](-c3ccccc3)c(-c3ccc(N(CC)CC)cc3)s2)cc1	pPAFAH FP inh 30
COc1ccc(Cn2nnnc2C(c2cc3cccc(C)c3[nH]c2=O)N2CCN(C)CC2)cc1 (stereo not drawn)	PAFAH1B2 inh 28.6
C[C@]12CCC(=O)CC1=CCC1C3CC=C(C#N)[C@@]3(C)CC[C@@]12O (stereo partly drawn)	none
C=CCNC(=O)c1onc(CSc2ccc(Cl)cc2)c1C(=O)NCC=C	PAFAH1B2 inh 24.9
COc1ccc(Cl)cc1NC(=O)COC(=O)c1ccc(Cl)nc1	none
CCOC(=O)N1CCN(C(=O)c2cc3cc(OC)c(OC)cc3[nH]2)CC1	none (no result: pPAFAH FP inh)
CC(=O)N1CCOc2ccc(S(=O)(=O)NCc3ccc(C)cc3)cc21	PAFAH1B2 inh 34
Cn1nccc1C(=O)OCC(=O)Nc1ccc(S(N)(=O)=O)cc1	none
COc1ccc(C(O)c2cnc(C)n2Cc2ccccc2)cc1 (stereo not drawn)	none (no result: PAFAH2 inh, pPAFAH FP inh, PAFAH1B2 inh, PAFAH1B3 FP inh)
Cc1ccsc1C(=O)N(C)C1CCS(=O)(=O)C1 (stereo not drawn)	none
Cc1ccc(C(=O)NNC(=O)C2CCN(S(=O)(=O)c3ccc(Cl)cc3)CC2)cc1	PAFAH1B2 inh 26
NC(=O)C1CCCN(CC(=O)Nc2cc(S(=O)(=O)N3CCOCC3)ccc2N2CCCC2)C1 (stereo not drawn)	none
O=C(COC(=O)C1CC1)Nc1cccc(Cl)c1	none (no result: PAFAH2 inh, pPAFAH FP inh, PAFAH1B2 inh, PAFAH1B3 FP inh)
O=C(COC(=O)c1nc(Cl)ccc1Cl)Nc1ncc(Cl)cc1Cl	PAFAH2 inh 52, PAFAH1B2 inh 61, PAFAH1B3 FP inh 51
O=C(Oc1c(-c2ccccc2)c(=O)n2c3c(cccc13)CC2)c1ccccc1	pPAFAH FP inh 26 (no result: PAFAH2 inh, PKA-R1A activ, PKA-R2B act, PAFAH1B2 inh, PAFAH1B3 FP inh)
Cc1nc([N+](=O)[O-])cn1CC(=O)c1ccc(Br)cc1	none
COc1ccc(C(=O)Cc2ccc(OC)c(OC)c2)cc1	none
O=C(COC(=O)c1ccc([N+](=O)[O-])cc1Cl)NCc1ccco1	none
CC1(C)Cc2ccccc2C2=C(C(=O)N3CCCCCC3)C(=O)C(=O)N21	PAFAH1B2 inh 61
O=C(COC(=O)c1cccs1)NC12CC3CC(CC(C3)C1)C2	none
CC1CCc2[nH]c3ccc(C(=O)N(C)CC(=O)Nc4ccccc4Br)cc3c2C1 (stereo not drawn)	none
COC(=O)Cc1cc(=O)[nH]c(Nc2nc3ccccc3o2)n1	pPAFAH FP inh 28
C[C@@H]1CN([C@H](C)CO)C(=O)CCCn2cc(nn2)CO[C@H]1CN(C)C(=O)Nc1cccc(C(F)(F)F)c1	none (no result: PAFAH2 inh, pPAFAH FP inh, PAFAH1B2 inh, PAFAH1B3 FP inh)
O=C(CNC(=O)c1cccc(F)c1)OCCOc1cccc(Cl)c1	none
CCOc1ccc(NC(=O)Nc2cc(C(=O)O)ccc2N2CC3CC(C2)c2cccc(=O)n2C3)cc1 (stereo not drawn)	pPAFAH FP inh 30
CCN(CC)c1ccc(C(=O)n2cnc3ccccc32)cc1	pPAFAH FP inh 29.6
CCN(CC(=O)Nc1ccc(OC)cc1)C(=O)c1ccc2[nH]c3c(c2c1)CC(C)CC3 (stereo not drawn)	PAFAH1B2 inh 27
N#Cc1c(N)sc(=S)c2c1CCCCC2	PAFAH2 inh 45, pPAFAH FP inh 29
Cc1ccc(N=Nc2ccc3ccccc3c2O)cc1	PAFAH2 inh 35, PAFAH1B2 inh 86, PAFAH1B3 FP inh 52
CCOc1ccc(N2C(=O)CS/C2=C(\C(Cl)=C(Cl)Cl)[N+](=O)[O-])cc1	pPAFAH FP inh 28
Cc1cc(S(=O)(=O)Nc2ccc(C(=O)NCC3CCCO3)cc2)ccc1F (stereo not drawn)	none (no result: PAFAH2 inh, PKA-R1A activ, PKA-R2B act, PAFAH1B2 inh, PAFAH1B3 FP inh)
O=C(O)c1ccc(-c2ccc(/C=c3/sc4nc5ccccc5n4c3=O)o2)cc1Cl	pPAFAH FP inh 26.7, PAFAH1B3 FP inh 25.9
O=C1CCCN1C(=O)COc1cc(F)ccc1[N+](=O)[O-]	none
Cc1cccc2c(N=Nc3ccc(S(=O)(=O)Nc4ccc(Cl)cc4)cc3[N+](=O)[O-])c(O)[nH]c12	pPAFAH FP inh 33
O=C1Cc2ccccc2C(=O)N1OCc1ccc(Cl)cc1	PAFAH1B2 inh 25.3
CC(C)(C)Cc1c(-c2ccc(F)cc2)nc2ccc(Br)cn12	none (no result: PAFAH2 inh, pPAFAH FP inh, PAFAH1B2 inh, PAFAH1B3 FP inh)
Cc1ccc(-c2nn(-c3ccccc3)cc2C2CC(c3cccs3)=NN2C(=O)CCC(=O)O)cc1 (stereo not drawn)	none

High-throughput results: PubChem, The Scripps Research Institute Molecular Screening Center
